Most compounds without a hit are left out; they make up all but 1.1% or so of the library.
OPRM1-OPRD1 ag: agonists of human mu-delta opioid receptor heterodimerization | activation, % at 9.3 µM | 340,000 compounds, 0.3% hits | P35372+P41143 | cells, OPRM1-OPRD1 heterodimerization, luminescence; in the data active = activation above about 18%
OPRM1-OPRD1 inv: inverse agonists of human mu-delta opioid receptor heterodimerization | cell-based MOR-DOR heterodimer luminescence, inverse agonism | 340,000 compounds, 0.21% hits | AID 504357 | inhibition, % at 9.3 µM | P35372+P41143; in the data active = inhibition above about 22%, passing the limit was not always enough
HTR5A ag ctr: activates human HTR5A in OPRM1-OPRD1 agonist counter-screen; 340,000 compounds, 0.61% hits; AID 504692; HTR5A agonist assay, luminescence, cell-based; P47898; activation, % at 9.3 µM; in the data active = activation mostly above about 9.5%, no sharp cut-off; inactive = mostly below about 7.6%
Target sequence (P47898 whole entry, looked up): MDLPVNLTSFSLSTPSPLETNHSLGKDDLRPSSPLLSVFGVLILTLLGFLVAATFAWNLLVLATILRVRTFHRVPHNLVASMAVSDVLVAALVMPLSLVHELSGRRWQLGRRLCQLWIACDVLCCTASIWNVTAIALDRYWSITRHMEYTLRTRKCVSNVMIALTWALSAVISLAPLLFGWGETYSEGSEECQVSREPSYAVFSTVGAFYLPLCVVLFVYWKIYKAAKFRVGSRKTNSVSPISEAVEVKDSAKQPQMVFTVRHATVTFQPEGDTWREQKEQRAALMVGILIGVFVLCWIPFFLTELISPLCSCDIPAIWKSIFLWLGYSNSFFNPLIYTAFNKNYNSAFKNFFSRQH
HTR5A inv ctr: HTR5A inverse agonism, opioid heterodimer counter-screen. P47898. AID 504634. inhibition, % at 9.3 µM. 340,000 compounds, 0.083% hits. HTR5A cell line, luminescence; in the data active = inhibition mostly above about 23%, no sharp cut-off; inactive = mostly below about 18%
Of the large screens only hits and unclear results are named; the others gave an inactive call.

COC(=O)[C@H](CC(C)C)N(Cc1ccccc1)S(=O)(=O)N(Cc1ccc(OC)cc1)[C@@H](CC(C)C)C(=O)OC	none
COC(=O)C1=C(O)CSC1=Nc1cccc(C(F)(F)F)c1	HTR5A ag ctr 14
CCNC(COC(=O)c1ccc([N+](=O)[O-])cc1)C1CCCCC1 (stereo not given)	none
CCC1CCCCN1CCCNC(=O)CS(=O)(=O)Cc1nc(-c2cccc(OC)c2)oc1C (stereo not given)	none
Cc1ccc(C)c(S(=O)(=O)N/N=C/c2ccc(N(C)C)cc2)c1	none
O=C(O)c1cccc(N2C(=O)C3CC=C(Cl)CC3C2=O)c1 (stereo not given)	HTR5A ag ctr 11.0
COc1ccc(C(=O)NC(=S)Nc2nnn(C)n2)cc1	none
CCCS(=O)(=O)N1CCCC(C(=O)NCCCN2CCN(c3ccc(F)cc3)CC2)C1 (stereo not given)	HTR5A ag ctr 11
OCCCNc1c2ccccc2nc2ccccc12	none
COC(=O)Cn1ccc2cc(S(=O)(=O)N3CCCCC3)ccc21	none
Cc1cccc(N(C)C(=O)COc2cc(=O)n(C)c3ccccc23)c1	HTR5A ag ctr 11
COc1cccc(C(=O)Nc2ccc3c(cc2=O)[C@@H](NC(C)=O)CCc2cc(OC)c(OC)c(OC)c2-3)c1	HTR5A ag ctr 52.3
Cc1cc(C(=O)Cn2cnc3ccc(Cl)cc3c2=O)c(C)n1C1CC1	none
O=C(CN1CCOCC1)Nc1ncc(Cc2ccccc2Cl)s1	none
O=S(=O)(Nc1cc(Cl)ccc1-n1cncn1)c1cc(Br)ccc1Br	none
CC1=Nc2cc(C(=O)NCCCN3CCOCC3)ccc2Sc2c(C)ccc(C)c21	HTR5A ag ctr 10.0
C/C=C(\C)CN1CCC(n2nccc2NC(=O)CCCc2ccccc2)CC1	HTR5A ag ctr 11.9
OC(CN1CCN(c2cccc(Cl)c2)CC1)c1ccccc1 (stereo not given)	HTR5A ag ctr 12.5
O=C1C2=C(c3ccccc31)[N+](=O)[C@@H]1CCCC[C@@H]1N2[O-]	OPRM1-OPRD1 inv 46.1
O=C(Nc1nc(-c2ccco2)c(-c2ccco2)s1)C1CCC1	none
O=C(N=Nc1c(O)[nH]c2ccc([N+](=O)[O-])cc12)c1ccccc1[N+](=O)[O-]	none
COC(=O)C1(C)COP(=O)(NC23CC4CC(CC(C4)C2)C3)OC1 (stereo not given)	none
Cc1cccc(OC(=O)c2ccc3nccnc3c2)c1	HTR5A ag ctr 9.4
Cc1ccc(OCc2cc(C(=O)N3CCN(C)C[C@@H]3c3ccccc3)no2)cc1C	none
COc1ccc(C(C(=O)NC2CCCCC2)N(C(=O)CCl)c2cccc(Cl)c2)cc1 (stereo not given)	OPRM1-OPRD1 ag 94, HTR5A ag ctr 86
O=C(COc1cccc(Br)c1)Nc1ccc(Cl)c(S(=O)(=O)N2CCOCC2)c1	HTR5A ag ctr 9.3
O=C1c2ccccc2-c2onc3ccc(N4CCCC4)c1c23	OPRM1-OPRD1 ag 18.9
CC(C)(C)c1ccc(C(=O)c2c[nH]c(C(=O)NCCc3ccccn3)c2)cc1	HTR5A ag ctr 9.4
CN(C)CCn1c2c(c(SCC(=O)N3CCc4ccccc43)nc1=O)CCCC2	none
O=C(CCCOc1ccccc1)Nc1ccc(Cl)c(S(=O)(=O)N2CCOCC2)c1	none
CC(C)CN1C(=O)c2ccc(C(=O)Nc3ccccc3C(=O)O)cc2C1=O	none
Cc1ccc(C(c2sc3nc(C)nn3c2O)N2CC(C)OC(C)C2)cc1 (stereo not given)	none
CCN(c1ccccc1)S(=O)(=O)c1ccc(Cl)c(NC(=O)c2ccc(=O)[nH]n2)c1	HTR5A ag ctr 12
CCCOc1ccc(CNC(=O)C2CCN(c3nnc(N4CCCC4=O)s3)CC2)cc1	none
COc1ccc(C(=O)N/N=C\c2ccc(OC)c(COc3ccccc3Br)c2)c(OC)c1	HTR5A ag ctr 10
COc1cc(C)ccc1OCCOCCOc1cccc2ccc(C)nc12	HTR5A ag ctr 8.7
O=C(NCCc1c[nH]c2ccccc12)C(=O)NCC1OCCN1S(=O)(=O)c1ccc(Cl)cc1 (stereo not given)	none
CC(C)[C@H](NC(=O)OCc1ccccc1)C(=O)NCc1ccccc1	HTR5A ag ctr 12
C/C(=N\NS(=O)(=O)c1ccc(Cl)c([N+](=O)[O-])c1)c1cc2ccccc2o1	none
CC(C)(C)OC(=O)N1CCC[C@H]1C(=O)Nc1ccc(C#N)cc1	HTR5A ag ctr 9.6
CCOc1ccc(-c2nnc(NC(=O)Cc3ccc(OC)cc3)o2)cc1	none
Cc1cc(C)c(C#N)c(SCC(=O)c2ccccc2)n1	none
CCCNc1[nH]c(=O)n(C)c(=O)c1N=O	HTR5A ag ctr 9.6
O=C(Nc1ccccc1N1CCOCC1)c1cccc(F)c1	none
CC(C)CNC(=O)COC(=O)c1c2c(nc3ccccc13)/C(=C\c1cccs1)CC2	OPRM1-OPRD1 ag 20.7
CC(C)N(CC(N)=O)C(=O)c1sc2cc(F)ccc2c1Cl	HTR5A ag ctr 13
CN1/C(=C\C(=O)COc2ccc3c(c2)OCO3)C(C)(C)c2ccccc21	HTR5A ag ctr 14
C=Cc1ncc(OC)c2c1[nH]c1ccccc12	none
COc1ccc(/C=N/NC(=O)CCn2c3ccccc3c3ccccc32)cc1O	none
O=C(COC(=O)c1ccccc1O)Nc1ccc(N2CCOCC2)cc1	none
Cc1cccc(NC(=S)NC(C)CCc2ccccc2)c1 (stereo not given)	none
CCOC(=O)N1CCC(NC(=O)CSCc2nc(-c3ccc(OC)cc3)oc2C)CC1	HTR5A ag ctr 11
CC(C)(C)C1=CC(=O)C(=O)C(C(C)(C)C)=C1	OPRM1-OPRD1 ag 36
O=C(COc1ccccc1Cl)Nc1ccc(NC(=O)c2ccco2)cc1	none
O=C(Nc1ccc(Cl)cc1)c1cc2c(cc1O)[nH]c1ccccc12	HTR5A ag ctr 14
Cc1ccnc(NS(=O)(=O)c2ccc(NS(=O)(=O)c3cc(Cl)ccc3Cl)cc2)n1	none
COc1ccccc1NC(=O)Cc1csc(NC(=S)Nc2ccccc2)n1	none
COc1ccc(NC(=O)CSc2nc(=O)n(CCN(C)C)c3c2CCCC3)cc1OC	none
Cc1cc(C)c(C#N)c(SCC(O)CS(=O)(=O)Cc2ccccc2)n1 (stereo not given)	HTR5A ag ctr 12
Cn1c(=O)n(CC(=O)NCC2CCCO2)c(=O)c2c3c(sc21)CCCC3 (stereo not given)	none
O=C(CSC1CN(C(c2ccccc2)c2ccccc2)C1)N/N=C/c1ccc(Cl)cc1Cl	HTR5A ag ctr 12
CCOc1cc2c(cc1O)C(=NOC)CC1C2CCC2(C)C(O)CCC12 (stereo not given)	none
CN1CCS/C1=C/C=C1/SC(=S)N(Cc2ccccc2)C1=O	none
Cc1ccc2nc(C)cc(C(=O)OCC(=O)c3ccc(Cl)c([N+](=O)[O-])c3)c2c1	OPRM1-OPRD1 inv 79, HTR5A inv ctr 41
Cc1ccsc1C(=O)Nc1cc(C(C)(C)C)nn1-c1ccccc1	HTR5A ag ctr 13.6
O=C1OCCN1C(=O)[C@H]1[C@H](c2ccc(Cl)cc2)C(c2ccccc2)=NN1c1ccccc1	HTR5A ag ctr 5.5
CC(C)(C)c1ccc(Oc2ccc(NC(=O)c3cccs3)cn2)cc1	HTR5A ag ctr 13.1
NC(=O)CSCc1c(Cl)cccc1Cl	HTR5A ag ctr 13
CCCCN(CC)C(=O)c1cc2c(=O)[nH]c3ccc(C)cc3c2s1	none

Bioassay records: PubChem, The Scripps Research Institute Molecular Screening Center
